Sampled rows, rich in hits. Any-hit rate of the full collection: about 2.2%.
Shn3 3UTR inh: reduces Shn3 3'UTR luciferase signal in osteoblasts. Clone20 osteoblast Shn3 3'UTR firefly luciferase, 24 h. AID 588674. inhibition, % at 12.5 µM. actives 0.52% (n = 360,000);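 active = mean inhibition of at least 75% with every replicate also reaching 75%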;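 note: 0% = median of neutral control wells and 100% = pilot-screen positive control compound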
EWS-Fli block: inhibitors of EWS/Fli oncoprotein transcriptional activity. A673 NR0B1-luciferase reporter, viability-normalised. inhibition, % at 12.6 µM. actives 0.67% (n = 350,000);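 active = mean inhibition of at least 50% after viability correction, with every replicate also passing that limit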;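 note: firefly luciferase signal divided by Alamar Blue viability fluorescence both relative to DMSO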
LMP1 NFkB inh: Epstein-Barr LMP1 NF-kappaB reporter inhibition | AID 504558 | LMP1-induced NF-kappaB luciferase reporter cells, luminescence | actives 0.69% (n = 350,000) | inhibition, % at 12.5 µM; in the data active = inhibition above about 41%;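 note: 0% = neutral control wells and 100% = reference inhibitor control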
TRPM1 prom inh: inhibitors of MITF-driven TRPM1 promoter in melanoma cells; AID 488899; actives 0.83% (n = 330,000); SK-MEL-5 TRPM1 promoter luciferase, 24 h; inhibition, % at 12.5 µM;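 active = mean inhibition across replicates of 60% or more, whatever share of single replicates reaches that level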
PAX8 inh HTS: PAX8 transcriptional activity inhibition; AID 652154; inhibition, % at 12.6 µM; actives 1.2% (n = 360,000); RMG-I TPO-luciferase reporter, SteadyGlo, 24 h;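 active = mean replicate inhibition at least 60% with every replicate also reaching 60%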;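 note: luciferase light reporting Pax8 driven TPO promoter activity; plate controls were median of neutral control wells for no effect and mitoxantrone controls for full effect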
LGR2 antag: blocks bursicon-induced cAMP signaling via Drosophila LGR2. actives 0.35% (n = 380,000). AID 720647. inhibition, % at 9.99 µM. HEK293 LGR2, CRE-luciferase, bursicon-stimulated, 4 h;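 active = drop in luminescence signal, shown as inhibition above about 50% in the replicate tests, limit read from the data, passing the limit was not always enough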;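 note: agonist challenge used bursicon conditioned medium at about half maximal strength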
The depositor's hits bear a star; u = inconclusive; x = not tested or not shown.

SMILES	Shn3 3UTR inh	EWS-Fli block	LMP1 NFkB inh	TRPM1 prom inh	PAX8 inh HTS	LGR2 antag
O=C(NNC(=S)Nc1ccc(Cl)c(Cl)c1)c1ccccn1	92*	27	62*	40	57	4
Cc1ccc(S(=O)(=O)CCC(=O)c2ccc(O)cc2O)cc1	-12	x	10	7	97*	x
CN(C)CC(=O)N[C@H]1CC[C@H](CCn2cc(C3CC3)nn2)O[C@@H]1CO	x	6	x	x	-8	-6
CN(C)C(=O)NC1c2ccccc2-c2ccccc21	-10	0	-1	13	1	-26
OCC1SC(O)C(O)C(O)C1O (configuration not stated)	x	-12	x	x	x	x
CC(/C=N/n1c(-c2ccc(Cl)cc2)n[nH]c1=S)=C\c1ccco1	8	15	3	2	3	-5
Cc1ccc(/C=C2\CCOC2=O)cc1	7	-30	9	-5	-24	-7
C[C@@H]1CN([C@H](C)CO)C(=O)c2cc(NS(=O)(=O)c3ccccc3)ccc2O[C@@H](C)CCCCO[C@H]1CN(C)Cc1ccc(Cl)c(Cl)c1	x	17	x	x	94*	22
O=C(C[C@H]1C[C@@H]2c3cc(NS(=O)(=O)c4ccc(F)cc4)ccc3O[C@@H]2[C@@H](CO)O1)N1CCc2ccccc2C1	x	17	x	x	87*	31
C[C@H](CO)N1C[C@H](C)[C@@H](CN(C)Cc2ccc(Oc3ccccc3)cc2)Oc2ccc(NC(=O)Nc3ccc(C(F)(F)F)cc3)cc2C1=O	x	-1	x	x	x	4
CCn1c(/C=C/c2c[nH]c3ccccc23)nc2ccccc2c1=O	-10	-74	-76	-113	-92	-20
Cn1cnc(S(=O)(=O)N[C@@H]2C=C[C@H](CC(=O)Nc3ccccc3)O[C@@H]2CO)c1	x	0	x	x	x	10
O=C(N/N=C/c1sc(N2CCOCC2)nc1-c1ccccc1)c1cccc(S(=O)(=O)N2CCCC2)c1	90*	20	11	52	74*	x
O=c1c2cnn(-c3ccccc3)c2nc(-c2cccs2)n1-c1ccc(Br)cc1	2	x	43*	1	x	x
Cc1ccc(-c2csc(N3CCN(CCCn4c(C(F)(F)F)nc5ccccc54)CC3)n2)cc1	17	10	-6	23	2	-4
COc1ccccc1N1CCN(Cc2ccc(O)c3ncccc23)CC1	88*	x	73*	88*	x	36
COc1cccc(-c2ccc([C@H]3[C@@H](CO)N(C(=O)Cc4ccccc4)[C@H]3C#N)cc2)c1	x	4	x	x	91*	-3
COc1cc(/C=C2\NC(=S)NC2=O)ccc1OCc1cccc(C(=O)O)c1	-79	-20	11	-30	-24	18
COc1ccc(S(=O)(=O)N(C)C[C@@H]2Oc3ccc(NC(=O)NC(C)C)cc3C(=O)N([C@@H](C)CO)C[C@H]2C)cc1	x	3	x	x	x	3
CCOC(=O)N1CCN(C(=O)c2ccc(Cn3c(=S)[nH]c4ccc(Br)cc4c3=O)cc2)CC1	u	46	51*	71*	11	12
COc1cnc(-c2ccccn2)nc1NC(C)C	92*	1	-7	66*	59	17
O=C(O)c1ccc(-c2ccc(-c3ccccc3)cc2)s1	5	x	2	81*	x	x
O=C(O)CSc1nc2c(cnn2-c2ccccc2)c(=O)n1-c1ccc(Br)cc1	8	x	-7	-20	13	4
Cc1cccc(-c2ccc([C@@H]3[C@H](CO)N4C(=O)CN(C(=O)c5ccccc5)C[C@@H]34)cc2)c1	x	5	x	x	19	12
C[C@H](CO)N1C[C@H](C)[C@H](CN(C)S(C)(=O)=O)Oc2ccc(NC(=O)CCN3CCOCC3)cc2CC1=O	x	-3	x	x	-2	-2
CCC(=O)Nc1ccc2c(c1)C(=O)N(C)C[C@H](OC)[C@@H](C)CN(CCC(F)(F)F)[C@@H](C)CO2	x	x	x	x	1	-2
COc1ccc(C(=O)/C=C/C(=O)N(CC(=O)NC2CCCCC2)Cc2ccccc2)c(O)c1	95*	83*	-5	100*	u	100*
